What all share (test): NCI-60 one-dose screen, 48 h (100 = growth as untreated, 0 = no growth, -100 = all killed)
Holding throughout (conditions): 10 µM unless noted

The test system of assay [1] is SK-MEL-2 melanoma.
Assay [2] deals with UO-31 renal.
In assay [3] the test system is TK-10 renal.
In assay [4] the test system is ACHN renal.
Assay [5] concerns CAKI-1 renal.
Assay [6] concerns A498 renal.
The test system of assay [7] is CCRF-CEM leukemia.
Assay [8] has as its system MOLT-4 leukemia.
For assay [9], the system named is SN12C renal.
The test system of assay [10] is EKVX NSCLC.

This is part of a sample that, as a whole, favours compounds with a hit. Of some 83,000 tested, about 20% had one in any assay.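 Compound tested at a single concentration for 48 hours in 96-well plates; a percent growth value below 10 was scored as active.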 Values without a mark were called inactive. Calls of active or inactive are those of the source.

As for `CCN(CC)CCN1C(=O)c2c(c3c4ccccc4[nH]c3c3ccc4ccccc4c23)C1=O`, the growth was 97.7% in assay [1]; 14.3% in assay [2]; -86.2% (active) in [3]; 36.6% in assay [4]; 50.7% in assay [5]; 35.1% in assay [6]. Moreover, the growth was -8.15% (active) in assay [7] and -29.5% (active) in [8].
Take `O=C(Nc1nc(Cl)nc(Nc2ccc(N3CCOCC3=O)cc2)n1)c1ccc(Cl)s1`: the growth was 84% in assay [1]; 92.1% in [9]; 91.5% in assay [2]; 120% in assay [3]; 95.7% in assay [4]; 99.8% in [5]. The growth was 80.9% in assay [7] and 85.2% in [8].
Regarding `C#Cc1cccc(NC(=O)C2CCCCN2C(=O)CCl)c1` (stereo not drawn), the growth in assay [1] is -51.7% [8.25 µM] (active); in assay [9] it was -92.3% [8.25 µM] (active); in assay [2], -97.3% [8.25 µM] (active); in assay [5] it was -95.5% [8.25 µM] (active); in [6], 58.5% [8.25 µM]; in assay [7], -11.9% [8.25 µM] (active). Also, the growth in assay [8] was -13.7% [8.25 µM] (active).
In the case of `N#Cc1c(-c2ccccc2)nc2c(c(-c3ccccc3)nn2-c2ccccc2)c1-c1ccc(N2CCCCC2)cc1`, the growth in assay [1] was 110%; in [9], 99.4%; in assay [2], 84.9%; in assay [3] it was 103%; in [4], 101%; in [5], 86.1%. In addition, the growth in [6] is 97.7%; in [7] it was 96.5%; in assay [8] it was 95.5%.
Regarding `Cc1ccc(OCCOCCOCCOCCOCCOc2ccc(C)n(O)c2=S)c(=S)n1O`, the growth was 15.7% in [1]; 8.41% (active) in assay [9]; -26.1% (active) in assay [2]; 30.2% in [3]; 8.16% (active) in [4]; 7.97% (active) in assay [5]. In addition, the growth in [6] was 20.4%; in assay [7], 1.49% (active); in assay [8], 2.29% (active).
Consider `CCOC(=O)c1cnn(CC(C)O)c1NC(=O)NCc1ccccc1C(F)(F)F` (stereo not drawn), for which the growth in assay [1] is 76.6%; in assay [9], 99%; in [2], 87.1%; in assay [3], 80.9%; in assay [4], 98.3%; in assay [5] it was 86.4%. The results for the growth in assay [6], in assay [7] and in [8] were 108%, 114% and 76%, respectively.
As to `COc1cccc(CNc2c3ccccc3nc3ccccc23)c1OC`, the growth was 79.2% in assay [1]; 30.9% in assay [9]; 25.2% in assay [2]; 59.5% in [3]; 21.1% in assay [4]; 33.7% in assay [5]. Also, the growth in [6] is -4.13% (active); in assay [7], 39.5%; in [8], 17.9%.
Take `CCn1cc(Cc2cc(C(=O)Nc3cc4cc(OC)c(OC)cc4c(C)n3)ccc2Cl)cn1`: the growth was 42% in assay [1]; 50.2% in assay [9]; 35% in assay [2]; 73.7% in [3]; 15.7% in assay [4]; 47.8% in [5]. Besides, the growth in assay [6] was 44.4%; in assay [7], 22.4%; in [8] it was 42.6%.
With `C=CCn1cc(-c2nc3ccccc3s2)c2cc(-c3ccc4c5c(cccc35)C(=O)N(CCO)C4=O)ccc21`, the growth in assay [1] is 105%; in assay [10] it was 81.3%; in assay [2], 62.7%; in [3], 138%; in assay [5], 75.2%; in assay [6], 113%. In addition, the growth in assay [7] is 104%; in assay [8], 91.3%.
Consider `O=C1O[C@@H](c2ccccc2Cl)[C@@H]2c3cc4c(cc3CCN12)OCO4`, for which the growth is 91.7% in assay [1]; 103% in assay [9]; 74.6% in assay [2]; 89.1% in assay [3]; 105% in assay [4]; 105% in assay [5]. Further, the values for the growth in assay [6], in assay [7] and in [8] were 82.8%, 105% and 90.5%, respectively.
Turning to `CCN(CC)C(=O)C1=C(C)NC(=O)NC1c1ccc2c(c1)OCO2` (stereo not drawn), the growth is 108% in [1]; 107% in [9]; 81.4% in assay [2]; 100% in assay [3]; 103% in assay [4]; 93.1% in assay [5]. The growth in assay [6] was 111%; in assay [7], 104%; in [8] it was 104%.
Consider `CCOC(=O)NCCCC(=O)NCCc1ccccc1`, for which the growth in assay [1] was 110%; in assay [9], 106%; in [2], 90.3%; in assay [3] it was 104%; in [4], 111%; in assay [5], 99.5%. Besides, the values for the growth in assay [6], in assay [7] and in [8] were 106%, 108% and 101%, respectively.
With `O=c1oc2ccccc2cc1-c1nn(-c2ccccc2)cc1-c1nn[nH]n1`, the growth was 104% in [1]; 96.2% in assay [9]; 78.4% in [2]; 101% in assay [3]; 99.9% in [4]; 87.6% in assay [5]. Further, the growth in [6] is 95.1%; in assay [7], 104%; in [8], 99%.
Consider `O=C(/C=C/c1ccccc1Cl)c1cccc(OCCCCOc2cccc(C(=O)/C=C/c3ccccc3Cl)c2)c1`, for which the growth in assay [1] was 110%; in assay [9], 95.8%; in assay [2] it was 83.9%; in assay [3] it was 118%; in assay [4], 98.4%; in [5] it was 93.4%. Besides, the growth was 109% in assay [6], 91.8% in assay [7] and 93.9% in assay [8].
On to `CCN(CC)CCOc1ccc(C(=O)/C=C\c2ccc(Cl)cc2Cl)cc1`, for which the growth in [1] is 81%; in assay [10], 63.5%; in [2] it was 25%; in [3] it was 75.9%; in assay [5], 55%; in assay [6], 70%. Besides, the growth in assay [7] was 7.28% (active); in [8] it was -13.1% (active).
For the compound `CNC(=O)Nc1ccc(-c2ccc3ncnc(Nc4cccc(Cl)c4)c3c2)cc1`, the growth was 65.9% in assay [1]; 62.3% in [9]; 46.5% in [2]; 32.1% in assay [5]; 44.5% in assay [7]; 36.7% in assay [8].
Regarding `O=CN1N=C(c2cccc(Nc3ccnc4cc(Cl)ccc34)c2)CC1c1ccc(Cl)cc1` (stereo not drawn), the growth in assay [1] was 9.56% (active); in assay [9], 34.1%; in [2], 22.7%; in [3], 45%; in [4] it was 45.5%; in [5], 18.8%. The growth was 11.4% in assay [6], 12.2% in assay [7] and 13.7% in assay [8].
Turning to `O=S(=O)(Nc1cc(F)cc(F)c1)c1ccc(-c2cnc(C3CC3)o2)cc1`, the growth in assay [1] is 39.9%; in assay [10] it was 52.5%; in assay [2] it was 50.1%; in assay [3], 63.1%; in assay [5], 32.7%; in assay [7], 32.2%. Also, the growth in [8] was 39.1%.
As to `Cc1ccc(Cc2cnc(NC(=O)/C=C/c3ccc(C)o3)s2)cc1`, the growth in [1] is 53.8%; in assay [9] it was 51.7%; in assay [2] it was 48.5%; in assay [3], 68%; in [4] it was 40.4%; in assay [5], 36%. The growth in [7] is 27.8%; in assay [8], 37.6%.
For `N#Cc1c(-c2cccc(Cl)c2)cc(-c2cccnc2)[nH]c1=O`, the growth was 79.7% in assay [1]; 82.6% in assay [9]; 64.3% in assay [2]; 127% in assay [3]; 89% in assay [4]; 72.8% in [5]. The growth in assay [6] was 101%; in [7], 71.5%; in [8] it was 72.1%.
For the compound `CN(C)CCC(=O)C1CC1`, the growth in [1] is 111%; in assay [9], 98.9%; in assay [2] it was 75.9%; in assay [3], 113%; in [4], 103%; in [5], 102%. Also, the growth in assay [6] is 106%; in assay [7], 103%; in assay [8], 96.9%.
For the compound `CCN(CC)CCOc1ccc2c(-c3ccccc3)c(-c3ccc(OC)cc3)c(=O)oc2c1`, the growth in assay [1] was 51.6%; in assay [9], 68.5%; in assay [2] it was 62.6%; in assay [3] it was 75.9%; in [5] it was 71.9%; in [6], 70.2%. The growth in assay [7] is 75.3%; in [8], 35.4%.
`Clc1ccc(Nc2nnc(CNc3ccccc3)c3ccccc23)cc1`: the growth is 8.63% (active) in assay [1]; 28.9% in assay [9]; 1.91% (active) in [2]; -0.692% (active) in [3]; 7.07% (active) in assay [4]; 28.2% in assay [5]. The growth in assay [6] is 24.7%; in [7], 12.4%; in [8], -9.21% (active).
As for `O=C(C1=Cc2cc3ccccc3n2Cc2cnnn21)c1ccc(F)cc1`, the growth was 103% in assay [1]; 97.6% in assay [9]; 88.6% in [2]; 107% in assay [3]; 103% in assay [4]; 90.9% in [5]. Besides, the values for the growth in assay [6], in assay [7] and in assay [8] were 79.9%, 97.8% and 89%, respectively.
Regarding `OC1(c2ccccc2)c2ccccc2N(c2ccccc2)c2ccc(Cl)cc21` (stereo not drawn), the growth in assay [1] is -72.1% (active); in assay [9] it was -81.6% (active); in assay [2], -95% (active); in assay [3], -95.5% (active); in assay [4], -99.5% (active); in [5], -9.02% (active). Moreover, the growth was -62.6% (active) in assay [6], -13% (active) in [7] and 1.26% (active) in assay [8].
Take `COc1ccc(/C=N/NC(=O)Cn2c(-c3ccc(S(C)(=O)=O)cc3)nc3ccccc32)cc1`: the growth in assay [1] was 107%; in assay [9], 99.9%; in assay [2] it was 75.9%; in [4] it was 105%; in assay [5] it was 93%; in assay [6], 95%. The values for the growth in assay [7] and in assay [8] were 106% and 141%, respectively.
On to `CCCCCCCCCCCCCCCCCCOc1ccccc1CC(=O)NCC[N+](C)(C)C`, for which the growth in assay [1] was 68.8%; in assay [9], 23.5%; in assay [2] it was 80.2%; in assay [4] it was 78.3%; in [5] it was 18.7%; in assay [6], 65.6%. Moreover, the growth in assay [7] was -5.38% (active); in assay [8], 17.1%.
Regarding `C=C(C)[C@@H]1CC[C@]2(C(=O)N3CCNCC3)CC[C@]3(C)[C@H](CC[C@@H]4[C@@](C)(CCC(=O)N5CCNCC5)[C@H](C(=C)C)CC[C@]43C)[C@@H]12`, the growth in assay [1] is 102%; in [9], 91.4%; in assay [2], 64.3%; in assay [3], 93.6%; in assay [4], 93.9%; in assay [5], 92.7%. Also, the growth in assay [6] was 76.2%; in [7] it was 3.76% (active); in assay [8], 24.7%.
Consider `COc1cc2c(c(OC)c1OC)CCC(c1cccc(C(=O)Nc3ccc(Br)cc3)c1)O2` (stereo not drawn), for which the growth was 46.4% in [1]; 47.1% in assay [9]; 39.7% in assay [2]; 73.6% in [5]; -3.18% (active) in [6]; 53.3% in assay [7]. The growth in [8] is 25.1%.
`CCCCC#Cc1c(I)n(C2OC(CO[Si](C)(C)C(C)(C)C)C3OC(C)(C)OC32)c(=O)n(C(=O)c2ccccc2)c1=O` (stereo not drawn): the growth in assay [1] was 43%; in assay [9] it was 57.8%; in assay [2] it was -49.4% (active); in assay [3], -11.4% (active); in assay [4] it was 50.6%; in [5] it was 26.9%. Further, the growth in assay [6] was 87.9%; in assay [7], -7.06% (active); in assay [8] it was 1.98% (active).

(Values after PubChem BioAssay (NCI).)
